These results are taken from PubChem BioAssay (NCATS).

A short description of experiment [1]: qHTS of pediatric cancer cell lines to identify multiple opportunities for drug repurposing: Primary screen for DAOY cells (AID 1347090). Further: nearly all actives have a fitted effect of over 55% in size. Further: potency means the concentration at half of the fitted maximal effect. To be noted: DAOY medulloblastoma viability, CellTiter-Glo luminescence, 48 h; series mostly up to 46 µM. Put shortly:
(§1)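 Eight- or eleven-point concentration series, 48 h treatment at 37 degrees C in growth media; readout CellTiter-Glo luminescence. Potency and efficacy were taken from the concentration-response curves.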
(In general: Quantitative high-throughput screening tests each substance at several concentrations.)

Experiment [2] in a line: qHTS of pediatric cancer cell lines to identify multiple opportunities for drug repurposing: Primary screen for SJ-GBM2 cells (AID 1347091). Further: potency means the concentration at half of the fitted maximal effect. The conditions noted are these: SJ-GBM2 viability, CellTiter-Glo luminescence, 48 h; series mostly up to 46 µM. The method in brief: as §1
A short description of experiment [3]: qHTS of pediatric cancer cell lines to identify multiple opportunities for drug repurposing: Primary screen for A673 cells (AID 1347092). Further: potency means the concentration at half of the fitted maximal effect; nearly all actives have a fitted effect of over 45% in size. To be noted: A673 Ewing sarcoma viability, CellTiter-Glo ATP luminescence, 48 h; series mostly up to 46 µM. The method in brief:
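Cells are plated, rested 5 h, dosed by pintool, incubated 48 h, then lysed with CellTiter-Glo and read by luminescence. DMSO is the neutral control; bortezomib at 2.3 uM final is the positive control.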

A short description of experiment [4]: qHTS of pediatric cancer cell lines to identify multiple opportunities for drug repurposing: Primary screen for SK-N-MC cells (AID 1347093). Further: potency means the concentration at half of the fitted maximal effect. To be noted: SK-N-MC viability, CellTiter-Glo luminescence, 48 h; series mostly up to 46 µM. The method in brief: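 Metabolically active cells were quantified by ATP-dependent luminescence (CellTiter-Glo, 15 min at room temperature) following 48 h treatment. Cells had been plated at 500-1,000 per well and settled for 5 h beforehand.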

The nature of experiment [5]: qHTS of pediatric cancer cell lines to identify multiple opportunities for drug repurposing: Primary screen for BT-37 cells (AID 1347094). Further: potency means the concentration at half of the fitted maximal effect. The conditions noted are these: BT-37 viability, CellTiter-Glo luminescence, 48 h; series mostly up to 57.3 µM. Put shortly: (§2)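 Phenotypic viability qHTS, 48 h compound exposure, CellTiter-Glo luminescence read-out; multi-concentration dosing so that potency and efficacy derive directly from the primary screen's curves.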

Experiment [6] can be described thus: qHTS of pediatric cancer cell lines to identify multiple opportunities for drug repurposing: Primary screen for NB-EBc1 cells (AID 1347095). Further: potency means the concentration at half of the fitted maximal effect. The conditions noted are these: NB-EBc1 neuroblastoma viability, CellTiter-Glo luminescence, 48 h; series mostly up to 46 µM. The method in brief: as §2
Experiment [7] is described as follows: qHTS of pediatric cancer cell lines to identify multiple opportunities for drug repurposing: Primary screen for U-2 OS cells (AID 1347096). Further: nearly all actives have a fitted effect of over 50% in size. Further: potency means the concentration at half of the fitted maximal effect. To be noted: U-2 OS viability, CellTiter-Glo luminescence, 48 h; series mostly up to 46 µM. Put shortly:
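Cells (500-1,000/well) in growth media were settled 5 h at 37 degrees C, then given compounds for 48 h. Viability was read as CellTiter-Glo luminescence. Primary runs used MIPE at 11 points (0.78 nM-46 µM) and NPC at 8 points (0.59 nM-46 µM); follow-ups used 11 points.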

A short description of experiment [8]: qHTS of pediatric cancer cell lines to identify multiple opportunities for drug repurposing: Primary screen for Saos-2 cells (AID 1347097). Further: nearly all actives have a fitted effect of over 40% in size. Further: potency means the concentration at half of the fitted maximal effect. To be noted: Saos-2 viability, CellTiter-Glo ATP luminescence, 48 h; series mostly up to 46 µM. Put shortly:
as §2

Experiment [9] in a line: qHTS of pediatric cancer cell lines to identify multiple opportunities for drug repurposing: Primary screen for TC32 cells (AID 1347089). Further: nearly all actives have a fitted effect of over 60% in size. To be noted: TC32 Ewing sarcoma viability, CellTiter-Glo luminescence, 48 h; series mostly up to 45.8 µM. The method in brief: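 Measured quantity: luminescence from CellTiter-Glo, reflecting metabolically active TC32 cells following 48 h of compound. Curves came straight from multi-point titrations, with 8 or 11 points in primary and 11 in confirmatory screening.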

Molecules are shown by their SMILES. Records with an inconclusive call do not appear. Calls of active or inactive are those of the source. The call rests on the fitted dose curve; in most records, active means well fitted curve in the direction sought with a large enough effect; inconclusive means small, poorly fitted or top-dose-only effect, or another doubt; inactive means no such curve, though single readings can be large; an effect the other way counts as inactive or inconclusive.

Turning to `O=c1c(-c2ccc(O)cc2)coc2cc(OC3O[C@H](CO)[C@H](O)[C@H](O)[C@H]3O)cc(O)c12` (stereo not given in full), the Potency is 3.72 µM (active) in experiment [1]; 2.96 µM (active) in experiment [3]; 2.96 µM (active) in experiment [4]; 21.7 µM (active) in experiment [5]; 18.7 µM (active) in experiment [6]. Besides, the Potency entry in [2], in experiment [7] and in [8] was “inactive” each time.
As to `CC(C)(C)NC(=O)Nc1cccc(Nc2ncc(F)c(NC(C)(C)CO)n2)c1`, the Potency result in experiment [1], in [5], in [7] and in [8] was “inactive” throughout. Also, the Potency in experiment [3] is 18.7 µM (active); in experiment [4], 3.32 µM (active).
Regarding `CC[C@@]1(O)C[C@H](O[C@H]2C[C@H](N(C)C)[C@H](O[C@H]3C[C@H](O)[C@H](O[C@H]4CCC(=O)[C@H](C)O4)[C@H](C)O3)[C@H](C)O2)c2c(cc3c(c2O)C(=O)c2c(O)cccc2C3=O)[C@@H]1C(=O)OC`, the Potency is 0.372 µM (active) in experiment [2]; 18.7 µM (active) in experiment [4]; 0.385 µM (active) in experiment [5]; 0.526 µM (active) in experiment [6]; 16.6 µM (active) in experiment [8]. In addition, the Potency entry in [7] was “inactive”.
Regarding `CC(C)[C@H](CO)Nc1nc(Nc2ccc(C(=O)O)c(Cl)c2)c2ncn(C(C)C)c2n1`, the Potency is 23.5 µM (active) in experiment [6] and 18.7 µM (active) in [8]. In addition, in experiment [7], the Potency result was “inactive”.
Take `CC1(C)S[C@H]2[C@H](NC(=O)[C@@H](N)c3ccc(O)cc3)C(=O)N2[C@@H]1C(=O)O`: the Potency in experiment [1] is 9.35 µM (active); in [3], 0.935 µM (active); in experiment [4], 0.743 µM (active); in experiment [5], 6.85 µM (active); in [6], 16.6 µM (active).
For the compound `NS(=O)(=O)c1ccc(NC2=CC(=O)c3ccccc3C2=O)cc1`, the Potency entry in experiment [1], in [2] and in [7] was “inactive” each time. The Potency in experiment [4] was 10.5 µM (active); in experiment [8], 11.8 µM (active).
Regarding `CO[C@H]1C[C@@H]2CC[C@@H](C)[C@@](O)(O2)C(=O)C(=O)N2CCCC[C@@H]2C(=O)O[C@H]([C@H](C)C[C@@H]2CC[C@H](OC(=O)C(C)(CO)CO)[C@H](OC)C2)CC(=O)[C@H](C)C=C(C)[C@@H](O)[C@@H](OC)C(=O)[C@H](C)C[C@H](C)C=CC=CC=C1C`, the Potency in experiment [2] is 11.8 µM (active); in experiment [5], 30.6 µM (active); in experiment [6] it was 9.35 µM (active); in experiment [8], 16.6 µM (active).
Take `Cc1nc(N)sc1-c1ccnc(Nc2ccc(N3CCOCC3)cc2)n1`: the Potency in experiment [1] was 18.7 µM (active); in experiment [2], 2.35 µM (active); in [3], 9.35 µM (active); in experiment [4] it was 1.05 µM (active); in experiment [5], 24.3 µM (active); in experiment [6] it was 23.5 µM (active). In addition, the Potency in experiment [7] is 18.7 µM (active); in [8], 11.8 µM (active).
In the case of `Cc1ccn(-c2ccc(-c3ncco3)cc2)c(=O)c1-c1ccc2nc(N)ncc2c1`, the Potency in experiment [4] is 3.32 µM (active). Further, the Potency result in [6] and in experiment [7] was “inactive” in each case.
As for `CC(=O)N(C)C1(c2ccccc2)CCN(CCC[C@]2(c3ccc(Cl)c(Cl)c3)CCCN(C(=O)c3ccccc3)C2)CC1`, the Potency in experiment [4] was 20.9 µM (active); in [5], 30.6 µM (active); in experiment [8], 33.2 µM (active).
As to `O=C1NC(=O)C(=Cc2ccc(-c3ccc(F)cc3)o2)S1`, the Potency entry in experiment [9] and in experiment [7] was “inactive” throughout.
On to `O=C1C(Cl)=C(NCCN2CCOCC2)C(=O)c2ncccc21`, for which the Potency is 11.8 µM (active) in [1]; 6.62 µM (active) in [2]; 1.87 µM (active) in experiment [3]; 7.43 µM (active) in experiment [4]; 3.43 µM (active) in experiment [5]; 4.69 µM (active) in [6]. In addition, the Potency is 5.9 µM (active) in experiment [7] and 2.35 µM (active) in [8].
As for `CNC1CCC(N(Cc2cccc(-c3ccncc3)c2)C(=O)c2sc3c(F)ccc(F)c3c2Cl)CC1` (stereo not given), the Potency result in experiment [9] was “inactive”. Further, the Potency in experiment [4] is 1.18 µM (active); in experiment [8], 18.7 µM (active).
Regarding `c1ccc2c(-c3cnn4cc(-c5ccc(N6CCNCC6)cc5)cnc34)ccnc2c1`, the Potency entry in experiment [9] and in experiment [7] was “inactive” in each case.
In the case of `c1ccc2c(Cc3c[nH]c4ccccc34)c[nH]c2c1`, the Potency in [1] was 3.72 µM (active); in experiment [3], 2.35 µM (active); in [4] it was 0.833 µM (active); in experiment [8], 18.7 µM (active). Also, the Potency result in experiment [7] is “inactive”.
Turning to `NC(=O)c1ccc2nc(-c3ccc(Oc4ccc(Cl)cc4)cc3)[nH]c2c1`, the Potency result in experiment [2], in experiment [6], in [7] and in [8] was “inactive” in each case.
Regarding `CO[C@@H](C(=O)N1Cc2[nH]nc(NC(=O)c3ccc(N4CCN(C)CC4)cc3)c2C1)c1ccccc1`, the Potency is 0.187 µM (active) in experiment [2]; 5.9 µM (active) in experiment [3]; 0.118 µM (active) in experiment [4]; 18.7 µM (active) in [7]; 0.833 µM (active) in [8].
For the compound `COc1ccc(Cc2ccc(NC(N)=O)cc2)cc1-c1cccc(Cl)c1`, the Potency entry in experiment [9], in experiment [6], in experiment [7] and in [8] was “inactive” throughout. Also, the Potency in [4] is 18.7 µM (active).
For `COc1cc(N2CCC(N3CCN(C)CC3)CC2)ccc1Nc1ncnc(Nc2ccccc2S(=O)(=O)C(C)C)n1`, the Potency result in [1], in [7] and in experiment [8] was “inactive” throughout. Besides, the Potency in experiment [3] is 9.35 µM (active); in experiment [5], 15.3 µM (active).
